Assay outcomes as filed in PubChem.
In the library only some 1.5% were active in any assay of this set; here they are far more common.
IDH1 R132H inh – blocks human mutant IDH1 R132H enzyme | AID 602179 | 0.093% of 390,000 active | Potency, µM (doses to about 76.6 µM), hits mostly inhibitors | IDH1-R132H enzyme, NADPH consumption, diaphorase/resazurin fluorescence; also: nearly all actives have a fitted effect of over 65% in size
Target sequence (O75874 whole entry R132H, stated change not applied): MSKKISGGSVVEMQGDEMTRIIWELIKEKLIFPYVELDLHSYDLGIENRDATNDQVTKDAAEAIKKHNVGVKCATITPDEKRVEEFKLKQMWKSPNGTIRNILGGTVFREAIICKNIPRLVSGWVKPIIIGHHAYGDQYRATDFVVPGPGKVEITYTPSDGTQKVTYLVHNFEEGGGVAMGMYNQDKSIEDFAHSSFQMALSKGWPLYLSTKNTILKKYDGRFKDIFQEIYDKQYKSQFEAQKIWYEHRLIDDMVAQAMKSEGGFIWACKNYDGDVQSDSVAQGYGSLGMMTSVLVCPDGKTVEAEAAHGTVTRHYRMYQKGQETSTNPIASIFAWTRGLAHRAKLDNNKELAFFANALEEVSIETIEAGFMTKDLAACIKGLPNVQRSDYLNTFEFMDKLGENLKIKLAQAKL
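IDH1-R132H (0.5 ug/mL dispensed) in pH 7.5 Tris buffer was preincubated 30 min with compound, then given a substrate mix of 0.016 mM NADPH and 2 mM alpha-KG for 80 min at room temperature; remaining NADPH was read by diaphorase/resazurin fluorescence.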
IL2 activator – IL-2 activation. 0.065% of 360,000 active. IL-2 activation reporter assay, cell-based qHTS; stimulated with anti-CD3/CD4/CD28 beads; in transgenic mouse T cells. activation, % (series mostly up to about 46 µM); in the data active = activation above about 50%; inconclusive = mostly about 30% to 49%
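Screening format: compound pinned onto unstimulated transgenic mouse T cells, 60 min incubation, then anti-CD3/anti-CD4/anti-CD28 bead stimulation for 18 hours at 37 degrees C, followed by EGFP and DsRed detection.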
gsp antagonist – gsp mutant antagonism | gsp-mutant cells, cAMP HTRF, 30 min | Potency, µM (highest dose often 76.9 µM), most hits filed as inhibitors | 0.4% of 340,000 active; calls by dose curve; cell line not stated here;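 also: intracellular cAMP measured with PDE inhibitor Ro 20-1724 present during compound exposure; nearly all actives have a fitted effect of over 65% in size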
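Cells, 2000/well, grown 16–24 h in DMEM 10% FBS with 0.5 mg/ml G418, then compounds plus […] (300 uM addition stock), 30 min at 37C. cAMP read by HTRF (cAMP-d2 and anti-cAMP antibody-K in lysis buffer) after 30 min RT.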
gsp ag – gsp mutant agonism; 0.13% of 340,000 active; Potency, µM (titrated, usually from 76.9 µM), actives largely listed as activators; gsp mutant cells, cAMP HTRF, 30 min; active = well fitted activation curve with a large enough effect; inconclusive = small, poorly fitted or top-dose-only effect, or another doubt; inactive = no such curve, though single readings can be large or run the other way; cell line not stated here;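 also: phosphodiesterase inhibitor Ro 20-1724 added with compounds to block cAMP breakdown; nearly all actives have a fitted effect of over 60% in size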
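Cells stably selected in G418 were plated at 2000/well, grown 16-24 hr, then given compounds in DMSO with the PDE inhibitor […] (300 uM solution added) for 30 min at 37C; cAMP was read by HTRF.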
BRCA1 expr act – BRCA1 expression activation. AID 624202. Potency, µM (highest dose often 46.1 µM), actives largely listed as activators. MCF7-BRCA1-FFLuc reporter, luminescence, 48 h; response scale: scaled: vehicle 0%, 10 µM genistein 100%. 1.1% of 380,000 active; also: nearly all actives have a fitted effect of over 80% in size
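Luminescence from a BRCA1-driven firefly luciferase in MCF7 cells was the read-out, taken 15 min after substrate addition following 48 h compound exposure at 37 °C. Data were normalized to a 10 microM genistein control and DMSO vehicle.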
Of the large screens only hits and unclear results are named; the others gave an inactive call. Unless noted, calls follow the shape of the dose curve; as a rule, active = well fitted curve in the direction sought with a large enough effect; inconclusive = small, poorly fitted or top-dose-only effect, or another doubt; inactive = no such curve, though single readings can be large; an effect the other way counts as inactive or inconclusive.

CCN(CCNC(=O)c1ccc(CSc2nc3ccncc3[nH]2)cc1)c1ccccc1	none
O=C(Cn1cc2c(n1)CCCCC2)NC1CCCCCC1	BRCA1 expr act 8.91µM
O=C(Cc1c(F)cccc1Cl)Nc1nc2ccccc2s1	BRCA1 expr act 8.9µM
COc1ccc(OC(=O)c2cnn(-c3ccccc3)c2C)cc1	BRCA1 expr act 10µM
COc1cc(Cl)c(CC(=O)NO)cc1OC	none (no result: IDH1 R132H inh, IL2 activator, gsp antagonist, gsp ag)
O=C(c1ccc2oc(CCCc3ccccc3)nc2c1)N1CCCC1	BRCA1 expr act 7.1µM
NC(=O)c1ccc(N2CCN(c3ccc(O)cc3)CC2)c([N+](=O)[O-])c1	none
COC(=O)Cc1c(OC)ccn(CCc2c[nH]c3ccccc23)c1=O	BRCA1 expr act 2.24µM
Cc1ccc(C)c(OCc2cc(C(=O)N3CCOCC3)no2)c1	BRCA1 expr act 18µM
CCC(C)NC(=O)/C=C/c1cccs1 (configuration not stated)	none
O=C(CNC(=O)c1ccccc1F)Nc1ccc2c(c1)CCC2	BRCA1 expr act 4µM
CCN(C(=O)CSc1n[nH]c(N)n1)c1cccc2ccccc12	none
COc1ccc(C(CC(=O)Nc2nccs2)C(C)C)cc1 (configuration not stated)	none
Cc1ccc(-c2[nH]ncc2CN2CCN(C(=O)c3cccs3)CC2)cc1C	none
CN(C)c1ccc(Cn2ccc3ccccc32)cc1	none (no result: IDH1 R132H inh, IL2 activator, gsp antagonist, gsp ag)
O=C(Nc1ccc(OC(F)F)c(Cl)c1)c1cccc(OC(F)F)c1	gsp antagonist 39.8µM
CN(C(=O)COC(=O)c1c[nH]c2ccccc12)c1ccccc1	none (no result: gsp antagonist)
Brc1ccccc1OCCCOc1cccc2cccnc12	BRCA1 expr act 8.91µM
CC1(C(=O)NS(=O)(=O)c2ccc(F)cc2F)CCN1C(=O)Cc1ccc(-c2ccccc2)cc1 (configuration not stated)	none (no result: IDH1 R132H inh, gsp antagonist, gsp ag)
CCOC(=O)c1ccc(NC(=O)CCn2nnc3ccccc32)cc1	none
Cc1cc(C(=O)COC(=O)c2ccccc2O)c(C)n1Cc1cccs1	none
O=C(CSc1nc2ccccc2o1)Nc1ccc(N2CCOCC2)c(Cl)c1	BRCA1 expr act 6.3µM
CCOc1ccc(-c2ccc(SCC)nn2)cc1	none
COCCNC(=S)N1CCN(c2nc3ccccc3s2)CC1	none
COc1ccc(/C=C/C(=O)Nc2ccccc2C(F)(F)F)cc1	BRCA1 expr act 3.2µM
COc1ccc(C2NN=C(c3ccc(C)cc3)S2)cc1 (configuration not stated)	BRCA1 expr act 1.8µM
O=C(Nc1sc2c(c1C(=O)O)CCC2)c1ccccc1	gsp antagonist 22.4µM
Cc1cc(-c2ccccc2)nc(SCc2ccc(C(=O)O)cc2)n1	gsp antagonist 35.5µM
Cc1ccc(-n2nnc3ccccc3c2=O)cc1C	gsp ag inconclusive, BRCA1 expr act 4.47µM
CC(=O)c1cc(C#N)c(SCC(=O)OC(C)C)nc1C	none
Cc1cccc(C)c1NC(=O)C1c2ccccc2OCC(=O)N1CCCN1CCOCC1 (configuration not stated)	none (no result: IDH1 R132H inh, gsp antagonist, gsp ag)
Cc1ccc(CSCC(=O)N2CCN(c3ccccc3F)CC2)cc1	none (no result: IL2 activator, gsp antagonist, gsp ag, BRCA1 expr act)
O=C(CSc1nc2ccccc2s1)Nc1ccc(N2CCOCC2)c(Cl)c1	gsp antagonist inconclusive
O=C(Nc1sc2c(c1C(=O)O)CCCCC2)c1ccccc1	gsp ag inconclusive
COc1ccc(Cc2nc3ccc(C(=O)N4CCCC4)cc3o2)cc1OC	none
Cc1occc1C(=O)N/N=C/c1ccc2c(c1)OCO2	none
c1ccc(N2CC3CCc4ccccc4C3=N2)cc1 (configuration not stated)	gsp ag 10µM
CC(C)c1ccc(Nc2n[nH]c(=S)s2)cc1	BRCA1 expr act 2.5µM (no result: IDH1 R132H inh, gsp antagonist, gsp ag)
O=C(Nc1ccc(OC(F)F)cc1)c1ncc(Cl)c(Cl)c1Cl	gsp antagonist 11.2µM
NC1=NC(=O)/C(=C\C=C\c2ccccc2)S1	none
O=C(O)c1ccc(CSc2ncn[nH]2)cc1	none
CC(=O)NCCC1CCCCN1C(=O)c1cc(COc2cc(C)ccc2C)on1 (configuration not stated)	BRCA1 expr act 7.1µM
CCn1ccc2cc(S(=O)(=O)N3CCCN(C(=O)NCC(C)C)CC3)ccc21	none (no result: IL2 activator, gsp antagonist, gsp ag)
Nc1c(-c2ccccc2)cnn1-c1cccc(C(F)(F)F)c1	BRCA1 expr act 5.01µM
Cc1ccc(C(=O)Oc2oc(-c3ccco3)nc2C=Nc2ccc(Cl)cc2)cc1	BRCA1 expr act 2µM
CC(=O)c1sc(NC(=O)Cc2c(F)cccc2Cl)nc1C	none
O=C(N/N=C/c1c[nH]c2ccccc12)c1ccccc1	BRCA1 expr act 10µM
CCCC(=O)N1CCCC1(C)C(=O)N(C)Cc1cccc2ccccc12 (configuration not stated)	none (no result: IDH1 R132H inh, gsp antagonist, gsp ag)
CC(=O)c1cccc(NC(=O)c2cc(-c3cccs3)on2)c1	gsp ag inconclusive, BRCA1 expr act 10µM
O=S(=O)(Nc1ccc(NS(=O)(=O)c2ccccc2)c2ccccc12)c1ccccc1	none (no result: gsp antagonist)
CCCS(=O)(=O)c1nc(S(=O)(=O)c2ccc(C)cc2)c(NCCCN2CCCC2=O)s1	gsp ag 2.8µM
c1ccc2c(c1)ncc1cccn12	none
CC(CN1CCCCC1)OC(=O)c1ccco1 (configuration not stated)	none
O=C(Nc1ccc2c(c1)CCC2)c1c(F)cccc1Cl	BRCA1 expr act 5µM
Cc1ccc(C)c(OCc2cc(C(=O)N3CCC(N4CCCC(O)C4)CC3)no2)c1 (configuration not stated)	none
CC(C)(C)NC(=O)c1ccc(COc2ccccc2Br)o1	gsp antagonist inconclusive
CCC1SC(=NC(=O)c2ccc(Cl)c(Cl)c2)NC1=O (configuration not stated)	gsp antagonist 13µM
Cc1cc(/C=N/Nc2ccc([N+](=O)[O-])cn2)c(C)n1-c1ccccc1	BRCA1 expr act 10µM
COCCN1CCN(C(=O)c2cc(COc3cc(C)ccc3C)on2)CC1	BRCA1 expr act inconclusive
Cc1ccc2c(C)c(C(=O)N(Cc3ccc(Cl)cc3)C3CCS(=O)(=O)C3)oc2c1 (configuration not stated)	none (no result: IL2 activator, gsp antagonist, gsp ag, BRCA1 expr act)
CC(=O)Nc1ccc2nc(SCC(=O)Nc3ccc(N4CCOCC4)c(Cl)c3)sc2c1	BRCA1 expr act 13µM
Cc1ccc2nc(SCC(=O)Nc3ccc(F)cc3)nc(=O)n2c1	gsp ag 14.1µM
CSc1ccccc1-c1nnc(-c2ccc(Cl)cc2Cl)o1	gsp ag inconclusive, BRCA1 expr act 7.9µM
O=c1cc(CSc2nnc(NC3CCCCC3)s2)nc2sccn12	none
Cc1ccc(-c2noc(CN3CCCCC3)n2)cc1	gsp ag inconclusive, BRCA1 expr act 2.51µM
COc1ccc2nc(NC(=O)CCNC(=O)c3ccccc3Cl)sc2c1	none
